Reference: PubChem BioAssay AID1159580 (chemical genetic matrix, 2015)
The whole screen tested about 5,500 compounds, of which about 2,000 (36%) were called active. Another 18% or so got no clear call; they are omitted. No stated cut-off is given here; in the data, active means normalized growth mostly below about 0.91 (no sharp cut-off); inconclusive means no clear call, values can overlap the other calls; inactive means mostly above about 0.92. This is one part of the list.

Test: chemical genetic growth profiling, strain panel (AID 1159580);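 further: tested at 20 µM; growth read once vehicle control cultures reached saturation at 30 °C; 1 = growth at the plate median or of vehicle wells; lower values mean less growth of the strain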
Conditions: S. cerevisiae deletion strains, growth OD
[1] = locus YAL040C, strain CLN3, active compounds read low
[2] = locus YCL061C, strain MRC1 (second series), active compounds read low
[3] = locus YDR363W, strain ESC2, active compounds read low
[4] = locus YER002W, strain NOP16, active compounds read low
[5] = locus YGR078C, strain PAC10, active compounds read low
[6] = locus YJR075W, strain HOC1, active compounds read low
[7] = locus YMR307W, strain GAS1, active compounds read low
[8] = locus YNL175C, strain NOP13, active compounds read low
[9] = locus YNL197C, strain WHI3, active compounds read low
[10] = locus YNL224C, strain SQS1, active compounds read low
[11] = locus YOR083W, strain WHI5 (second series), active compounds read low
[12] = locus YPL055C, strain LGE1, active compounds read low
[13] = locus YPL241C, strain CIN2, active compounds read low
[14] = locus YAL013W, strain DEP1, active compounds read low

Measured: normalized growth

CC(C)(C)c1onc(OCP(=O)(O)O)c1CC(N)C(=O)O (stereo not drawn)
inactive: [1] 1 | [2] 0.997 | [3] 1.02 | [4] 0.996 | [5] 1.01 | [6] 1 | [7] 1.03 | locus YNL128W, strain TEP1, active compounds read low 1.03 | [8] 0.999 | [9] 1.01 | [10] 1.01 | [11] 1.06 | [12] 1 | [13] 0.999

O=C(O)C1=CCCN(CCON=C(c2ccccc2)c2ccccc2)C1
inactive: [14] 1 | [1] 1.04 | [2] 1 | locus YDR150W, strain NUM1, active compounds read low 1 | [3] 0.976 | [4] 0.97 | [5] 0.993 | [6] 1 | locus YMR263W, strain SAP30, active compounds read low 1 | [8] 0.987 | [9] 0.981 | [10] 0.993 | [11] 0.987 | [12] 1 | [13] 1

COc1ccc(CCNC[C@@H](O)c2ccc(O)cc2)cc1OC
inactive: [14] 1.01 | [1] 0.995 | [2] 0.993 | [3] 1.02 | [4] 1.01 | [7] 0.944 | locus YNL153C, strain GIM3, active compounds read low 0.999 | [8] 0.992 | [9] 0.981 | [10] 0.989 | [11] 0.986

CNCC(O)c1cccc(O)c1 (stereo not drawn)
inactive: [14] 0.992 | [1] 0.974 | [2] 0.988 | [3] 0.99 | [4] 1.01 | locus YGR229C, strain SMI1, active compounds read low 1.01 | [7] 0.968 | [8] 1.01 | [9] 0.998 | [10] 1 | locus YNL322C, strain KRE1, active compounds read low 0.976 | [11] 1.02 | [12] 0.984
